Measured values as given in PubChem BioAssay.
Inconclusive results are not listed. Active and inactive are the calls of the source.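 How the source made its calls, unless noted: active means normalized viability below 100% at a tested concentration; inactive means the rest.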

What was measured:
[1] = viability loss in pontine glioma line – cell-based, SU-DIPG-XVII, MIPE5.0, CellTiter-Glo, qHTS, dose response (AID 1347060; cut-off not given, nearly all actives have AC50 up to about 26 µM;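 on AC50: cells exposed to compound for 48 hours before viability readout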); settings: CellTiter-Glo ATP luminescence
[2] = viability loss in pontine glioma line – cell-based, SU-DIPG-XIII, MIPE4.0, CellTiter-Glo, qHTS, dose response (AID 1347061; cut-off not given, nearly all actives have AC50 up to about 37 µM;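 further: cells exposed to compound for 48 hours before readout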); settings: CellTiter-Glo ATP luminescence
[3] = viability loss in pontine glioma line – cell-based, JHH-DIPG-1, MIPE4.0, CellTiter-Glo, qHTS, dose response (AID 1347062; cut-off not given, nearly all actives have AC50 up to about 27 µM;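 on AC50: cells exposed to compound for two days before readout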); settings: JHH-DIPG-1 viability, CellTiter-Glo ATP luminescence
[4] = viability loss in pontine glioma line – cell-based, SU-DIPG-IV, MIPE4.0, CellTiter-Glo, qHTS, dose response (AID 1347063; cut-off not given, nearly all actives have AC50 up to about 30 µM;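 further: compound exposure lasted 48 hours before the viability readout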); settings: CellTiter-Glo ATP luminescence
[5] = viability loss in pontine glioma line – cell-based, SU-DIPG-XIII, MIPE5.0, CellTiter-Glo, qHTS, dose response (AID 1347064; cut-off not given, nearly all actives have AC50 up to about 23 µM;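 on AC50: cells exposed to compound for 48 hours before the viability read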); settings: CellTiter-Glo ATP luminescence
[6] = viability loss in pontine glioma line – cell-based, SU-DIPG-XXV, MIPE5.0, CellTiter-Glo, qHTS, dose response (AID 1347065; cut-off not given, nearly all actives have AC50 up to about 26 µM;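 further: cells exposed to compound for 48 hours before ATP readout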); settings: CellTiter-Glo ATP luminescence
[7] = growth inhibition of DIPG cells – cell-based, MIPE4.0 library, CellTiter-Glo luminescence, qHTS (AID 1347066; cut-off not given, nearly all actives have AC50 up to about 30 µM;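 further: cells exposed to compound for 48 hours before readout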); settings: SU-DIPG-VI viability, CellTiter-Glo ATP luminescence
[8] = JHH-DIPG-1 glioma cell viability, MIPE5.0 library, CellTiter-Glo luminescence, qHTS (AID 1347067; cut-off not given, nearly all actives have AC50 up to about 26 µM;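 further: cells exposed to compound for 48 hours before readout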); settings: JHH-DIPG-1 glioma viability, CellTiter-Glo ATP luminescence
[9] = growth inhibition of DIPG cells – cell-based, MIPE5.0 library, qHTS (AID 1347068; cut-off not given, nearly all actives have IC50 up to about 30 µM;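 on IC50: cells exposed to compound for 48 hours before viability readout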); settings: SU-DIPG-XXV viability
[10] = viability loss with induced miR-34 in A549 – imaging, A549 dox-inducible miR-34, nuclei and caspase counts, primary screen (AID 1347080;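 active means compounds whose cell count with miR-34 switched on is under 0.7 times the count with it off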); settings: A549 miR-34 inducible, Hoechst nuclei count, 48 h
[11] = compounds altering HSF1 focus formation in cells – imaging, Selleck Cancer Library (AID 1347162; in the data active means plate-normalised HSF1 focus index below about 0.46); settings: human cells, HSF1 nuclear foci imaging, at 10 µM; SSMD: measured here: HSF1 foci SSMD mean; cell count: measured here: cell number; plate-normalised HSF1 focus index: stronger effect = lower value
[12] = MELAS cybrid and Rieske KO viability enhancers – cell-based, MELAS cybrids, Rieske KO mouse fibroblasts, CellTiter-Glo, primary screen (AID 1508586;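 active means mean z-score across replicates of 1.96 or higher in either the MELAS or the Rieske mutant cell line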;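 further: z relative to plate mean and SD of compound and empty wells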); settings: low glucose
[13] = drug combination growth inhibition, ovarian cancer – cell-based, oncology-focused library, rucaparib conditional, profiling panel (AID 1508598); settings: patient-derived ovarian cancer cells, CellTiter-Glo viability, 144 h, stronger effect = lower value
[14] = stronger effect = lower value, cell number ratio, induced over uninduced
[15] = measured here: relative caspase fold change +Dox/-Dox
[16] = measured here: total cells with miR-34 induction, stronger effect = lower value
[17] = measured here: total cells without miR-34 induction
[18] = MELAS cybrid survival, CellTiter-Glo 48 h, stronger effect = higher value
[19] = Rieske KO mouse fibroblast survival, CellTiter-Glo 72 h
[20] = at 0.000305 µM, OCI-C5x cells, with rucaparib 10 µM, 100% = cells with rucaparib alone
[21] = at 0.000305 µM, OCI-C5x cells, without rucaparib
[22] = at 0.000305 µM, OCI-P5x cells, with rucaparib 20 µM, 100% = cells with rucaparib alone
[23] = at 0.000305 µM, OCI-P5x cells, without rucaparib
[24] = at 0.00122 µM, OCI-C5x cells, with rucaparib 10 µM, 100% = cells with rucaparib alone
[25] = at 0.00122 µM, OCI-C5x cells, without rucaparib
[26] = at 0.00122 µM, OCI-P5x cells, with rucaparib 20 µM, 100% = cells with rucaparib alone
[27] = at 0.00122 µM, OCI-P5x cells, without rucaparib
[28] = at 0.00488 µM, OCI-C5x cells, with rucaparib 10 µM, 100% = cells with rucaparib alone
[29] = at 0.00488 µM, OCI-C5x cells, without rucaparib
[30] = at 0.00488 µM, OCI-P5x cells, with rucaparib 20 µM, 100% = cells with rucaparib alone
[31] = at 0.00488 µM, OCI-P5x cells, without rucaparib
[32] = at 0.0195 µM, OCI-C5x cells, with rucaparib 10 µM, 100% = cells with rucaparib alone
[33] = at 0.0195 µM, OCI-C5x cells, without rucaparib
[34] = at 0.0195 µM, OCI-P5x cells, with rucaparib 20 µM, 100% = cells with rucaparib alone
[35] = at 0.0195 µM, OCI-P5x cells, without rucaparib
[36] = at 0.0781 µM, OCI-C5x cells, with rucaparib 10 µM, 100% = cells with rucaparib alone
[37] = at 0.0781 µM, OCI-C5x cells, without rucaparib
[38] = at 0.0781 µM, OCI-P5x cells, with rucaparib 20 µM, 100% = cells with rucaparib alone
[39] = at 0.0781 µM, OCI-P5x cells, without rucaparib
[40] = at 0.313 µM, OCI-C5x cells, with rucaparib 10 µM, 100% = cells with rucaparib alone
[41] = at 0.313 µM, OCI-C5x cells, without rucaparib
[42] = at 0.313 µM, OCI-P5x cells, with rucaparib 20 µM, 100% = cells with rucaparib alone
[43] = at 0.313 µM, OCI-P5x cells, without rucaparib
[44] = at 1.25 µM, OCI-C5x cells, with rucaparib 10 µM, 100% = cells with rucaparib alone
[45] = at 1.25 µM, OCI-C5x cells, without rucaparib
[46] = at 1.25 µM, OCI-P5x cells, with rucaparib 20 µM, 100% = cells with rucaparib alone
[47] = at 1.25 µM, OCI-P5x cells, without rucaparib
[48] = at 5 µM, OCI-C5x cells, with rucaparib 10 µM, 100% = cells with rucaparib alone
[49] = at 5 µM, OCI-C5x cells, without rucaparib
[50] = at 5 µM, OCI-P5x cells, with rucaparib 20 µM, 100% = cells with rucaparib alone
[51] = at 5 µM, OCI-P5x cells, without rucaparib

Nc1cc(C(F)(F)F)c(-c2cc(N3CCOCC3)nc(N3CCOCC3)n2)cn1
7440: cell count [11]
1810: cell count [10, 17]
1.1: fold change [10, 15]
1500: cell count [10, 16]
inactive: fold change [10, 14] 0.829 | plate-normalised HSF1 focus index [11] 0.897 | viability [13, 20] 103% | viability [13, 21] 125% | viability [13, 22] 104% | viability [13, 23] 106% | viability [13, 24] 103% | viability [13, 25] 120% | viability [13, 27] 114% | viability [13, 28] 112% | viability [13, 29] 141% | viability [13, 30] 103% | viability [13, 31] 107% | viability [13, 32] 104% | viability [13, 33] 117% | viability [13, 34] 100% | viability [13, 35] 110% | viability [13, 36] 120% | viability [13, 37] 121% | viability [13, 38] 104% | viability [13, 39] 102% | viability [13, 41] 124%
active: AC50 [1] 2950 nM | AC50 [2] 6620 nM | AC50 [3] 2090 nM | AC50 [4] 332 nM | AC50 [5] 2950 nM | AC50 [6] 934 nM | AC50 [7] 1480 nM | AC50 [8] 1480 nM | IC50 [9] 3720 nM | z-score [12, 18] 2.94 | viability [13, 26] 98.2% | viability [13, 40] 93.6% | viability [13, 42] 87.5% | viability [13, 43] 92.9% | viability [13, 44] 71.8% | viability [13, 45] 80.8% | viability [13, 46] 69.7% | viability [13, 47] 51.3% | viability [13, 48] 31.4% | viability [13, 49] 25.1% | viability [13, 50] 26.6% | viability [13, 51] 12.2%
-2.21: z-score [12, 19]
-2.85: SSMD [11]

C=C1C(=O)[C@@]23C(CC[C@@H]1[C@H]2O)[C@@]12CO[C@]3(O)[C@@H](O)[C@@H]1C(C)(C)CC[C@@H]2O (some centres undefined)
active: AC50 [1] 9340 nM | AC50 [2] 7430 nM | AC50 [3] 4180 nM | AC50 [4] 2350 nM | AC50 [5] 6610 nM | AC50 [6] 8330 nM | AC50 [7] 3720 nM | AC50 [8] 5900 nM | IC50 [9] 9340 nM

CCC(C(=O)O)C1CCC(C)C(C(C)C(O)C(C)C(=O)C(CC)C2OC3(C=CC(O)[C@@]4(CC[C@](C)(C5CC[C@@](O)(CC)C(C)O5)O4)O3)C(C)CC2C)O1 (some centres undefined)
active: AC50 [1] 2350 nM | AC50 [2] 935 nM | AC50 [3] 3320 nM | AC50 [4] 1660 nM | AC50 [5] 3320 nM | AC50 [6] 833 nM | AC50 [7] 1870 nM | AC50 [8] 934 nM | IC50 [9] 2350 nM

Cn1cc(-c2ccc3nnc(Sc4ccc5ncccc5c4)n3n2)cn1
7530: cell count [11]
0.75: z-score [12, 19]
inactive: outcome [1] | outcome [2] | outcome [3] | outcome [4] | outcome [5] | outcome [6] | outcome [7] | outcome [8] | outcome [9] | fold change [10, 14] 0.884 | plate-normalised HSF1 focus index [11] 1.11 | z-score [12, 18] -0.396 | viability [13, 20] 127% | viability [13, 21] 127% | viability [13, 24] 135% | viability [13, 25] 125% | viability [13, 26] 111% | viability [13, 28] 132% | viability [13, 29] 125% | viability [13, 30] 112% | viability [13, 31] 102% | viability [13, 32] 126% | viability [13, 33] 122% | viability [13, 34] 110% | viability [13, 35] 103% | viability [13, 36] 120% | viability [13, 37] 124% | viability [13, 38] 103% | viability [13, 39] 110% | viability [13, 40] 126% | viability [13, 41] 123% | viability [13, 42] 107% | viability [13, 43] 106% | viability [13, 44] 131% | viability [13, 45] 124% | viability [13, 46] 105% | viability [13, 47] 104% | viability [13, 48] 157% | viability [13, 49] 114% | viability [13, 51] 100%
7210: cell count [10, 16]
active: viability [13, 22] 97.6% | viability [13, 23] 94.3% | viability [13, 27] 98.6% | viability [13, 50] 91.5%
0.78: fold change [10, 15]
1.79: SSMD [11]
8160: cell count [10, 17]

O=C1NC(=O)/C(=C/c2ccc3nccc(-c4ccncc4)c3c2)S1
active: AC50 [1] 1180 nM | AC50 [2] 743 nM | AC50 [3] 1050 nM | AC50 [4] 83.3 nM | AC50 [5] 1480 nM | AC50 [6] 468 nM | AC50 [7] 264 nM | AC50 [8] 1480 nM | IC50 [9] 1320 nM

COc1cc(CCc2cc(NC(=O)c3ccc(N4C[C@@H](C)N[C@@H](C)C4)cc3)n[nH]2)cc(OC)c1
active: AC50 [1] 417 nM | AC50 [2] 8330 nM | AC50 [3] 18700 nM | AC50 [4] 16600 nM | AC50 [5] 235 nM | AC50 [6] 263 nM | AC50 [7] 23500 nM | AC50 [8] 13200 nM | IC50 [9] 8330 nM

Clc1cccc(-n2nnnc2NCc2ccccc2Oc2ccccn2)c1Cl
inactive: outcome [1] | outcome [2] | outcome [3] | outcome [4] | outcome [5] | outcome [6] | outcome [7] | outcome [8] | outcome [9]

OC[C@H]1O[C@@H](n2cnc3c2NC=NC[C@H]3O)C[C@@H]1O
inactive: outcome [1] | outcome [2] | outcome [3] | outcome [4] | outcome [5] | outcome [6] | outcome [7] | outcome [8] | outcome [9]
